Assay results: ChEMBL document CHEMBL3988442, “University of Dundee, Small-Polar-MMV Screening Library” (2021)

Tests used:
[1] = molecular target: T1, Aspartate--tRNA(Asp/Asn) ligase (Mycobacterium tuberculosis (strain ATCC 25618 / H37Rv)) (UniProt P9WFW3); assay: Assay for Asp RNA synthetase-1 from Mycobacterium tuberculosis; type: functional; design: scale not given: direction of the effect not stated beside the values; conditions: 30 µM; further: in the data most compounds retested in dose-response had high values
T1 sequence (whole entry): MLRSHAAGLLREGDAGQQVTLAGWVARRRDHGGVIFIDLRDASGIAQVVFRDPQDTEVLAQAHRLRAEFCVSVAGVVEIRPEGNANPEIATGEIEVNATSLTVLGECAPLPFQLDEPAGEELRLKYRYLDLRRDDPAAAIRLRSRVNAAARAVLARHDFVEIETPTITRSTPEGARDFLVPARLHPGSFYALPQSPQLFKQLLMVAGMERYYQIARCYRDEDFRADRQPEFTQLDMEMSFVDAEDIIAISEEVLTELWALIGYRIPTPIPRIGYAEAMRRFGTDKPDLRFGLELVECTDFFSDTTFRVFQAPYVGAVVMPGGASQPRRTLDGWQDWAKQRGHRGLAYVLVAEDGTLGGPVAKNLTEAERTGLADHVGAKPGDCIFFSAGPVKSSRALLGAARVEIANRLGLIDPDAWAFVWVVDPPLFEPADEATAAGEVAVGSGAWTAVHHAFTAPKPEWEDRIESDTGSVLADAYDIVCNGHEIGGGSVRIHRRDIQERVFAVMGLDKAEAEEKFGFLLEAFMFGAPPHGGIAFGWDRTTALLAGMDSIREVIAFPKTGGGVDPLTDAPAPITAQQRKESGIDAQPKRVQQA

[2] = molecular target: Shiga toxin 2 (Escherichia coli O157:H7) (UniProt P09385+P09386); assay: E. coli 0.157:H7 Shiga Toxin SOP - stx2 screening assay; type: functional; design: scale not given: direction of the effect not stated beside the values; conditions: 30 µM

Structure (SMILES)	Percent Effect [1] [%]	Percent Effect [2] [%]
CN(CC1COc2ccccc2O1)C(=O)NCCCn1cncn1 (centres undefined)	1.57	21.4
CCNc1cc2c(nn1)CCN(C(=O)c1cc3nc(C)ccc3o1)C2	-4.95	-51.6
O=C(COCc1nc(-c2ccncc2)no1)N1CCCCCC1	10.6	-22.7
O=C(CN1CCc2cncnc2C1)NCCOc1ccccc1	0.955	21.9
Cc1cc(C)c2cc(CNCC3CCCO3)c3nn(C)c(=O)n3c2c1 (centres undefined)	1.03	3.55
CC(=O)c1ccc(N2CCCC(CO)(CCOc3ccccc3)C2)nc1 (centres undefined)	-2.11	-9.89
Cc1c[nH]c(CN(C)c2nc(C3CCCC3)nc3c2cnn3C)n1	0.0557	-4.38
CNC(=O)CCc1cc(C)nc(C2CCCN2)n1 (centres undefined)	7.7	9.84
c1ccc(Cn2cc3c(n2)C(CNCc2ccco2)OCC3)nc1 (centres undefined)	6.18	-26.1
O=C(Nc1nncs1)NC1CCc2ccccc21 (centres undefined)	1.46	-33.6
Cc1occc1C(=O)N1CCC2(CCC(C(=O)NCC3CC3)O2)CC1 (centres undefined)	-0.182	-6.83
Cc1cc(C)n(CC2CCCCN2CCCS(N)(=O)=O)n1 (centres undefined)	-7.33	-48
CNC(=O)c1cnc(/C=C/c2ccc(OC)c(O)c2)s1	1.65	-56.5
O=C(NCCC1CCCO1)c1ccccc1N1CCOCC1 (centres undefined)	-8.37	-3.88
Cn1ccc(C(=O)NC2CCC23CCN(C(=O)N2CCCC2)CC3)c1 (centres undefined)	-3.32	-4.99
Cc1nc(C)n(C2CCCN(C(=O)CCCOc3ccccc3)C2)n1 (centres undefined)	-1.97	3.84
c1ccc2oc(CCCN3CCCC3Cn3cncn3)nc2c1 (centres undefined)	-1.22	7.93
Cc1cc(CN2CCN(c3nn4cc(C)nc4s3)CC2)on1	-0.8	-27.6
Cc1ccc(C2CCCCCN2Cc2cn(C)nc2C)s1 (centres undefined)	-2.17	-71.3
CCN1CC2(CC1=O)CN(C(=O)c1ccco1)CCN(C(=O)N(C)C)C2 (centres undefined)	0.684	-12.4
O=C(c1ccc(=O)[nH]n1)N1CC(c2nc(Cc3ccccc3)no2)C1	-0.546	-7.29
Cc1noc(C2CCN(C(=O)CN(C)c3ccc(Cl)cn3)CC2)n1	-1.59	-21.6
c1cnnc(N2CCCC(NCc3ccc(-n4cccn4)cc3)C2)c1 (centres undefined)	-2.36	11
O=C1N(c2cccc(Cl)c2)Cc2nc(=O)n(Cc3cccc(F)c3)n21	6.56	-11.3

Structure (SMILES)	Percent Effect [1] [%]	Percent Effect [2] [%]
Cc1ccccc1C1(C(=O)NCCN2CCCC2)CCOCC1	11.1	12.4
COc1c(CNCc2ccc(CN(C)C)cc2)c(C)nn1C	2.29	-30.1
COCCn1nc(C(=O)N(C)Cc2cnn(C)c2)ccc1=O	-3.74	9.25
O=C(C1CCCC1)N1CCC2(CC1)COCCN2CC1CC1	-3.37	0.147
COc1ccccc1CN(C)C(=O)c1cc(CN2CCC(O)CC2)on1	3.59	-16.2
COc1cccc(C(=O)N2CCCC(c3cc(C)[nH]n3)C2)c1OC (centres undefined)	-1.08	27
c1cnc(-c2nc(CNCCn3cccn3)cs2)nc1	-1.5	5.58
Cn1cc(CNCC2Cn3nnc(-c4ccccc4)c3CO2)cn1 (centres undefined)	5.57	-42.7
Cc1nc(C2CCCN(C(=O)COCc3ccccc3Cl)C2)no1 (centres undefined)	1.96	5.07
Cc1cc(C)n(C2CCCN(C(=O)c3cnc4onc(C)c4c3)C2)n1 (centres undefined)	-0.75	15.8
CC(NC(=O)Nc1cccnc1N1CCCC1)c1nncn1C (centres undefined)	-2.86	7.91
CCN(CC1CCOC1)C(=O)c1cccnc1N1CCOCC1 (centres undefined)	-1.66	25.6
CNC1CCCN(Cc2noc(C3CC3)n2)C1 (centres undefined)	-0.881	-5.27
N#Cc1cccc(NC(=O)N[C@H](CO)c2ccccc2)c1	3.31	-24.6
Cc1csc([C@@H]2C[C@@H]3CCN(Cc4cnn(C)c4)C[C@H]3O2)n1	-2.71	-29.9
O=C(c1ccccn1)N1CCc2c(nc(N3CCCC3)[nH]c2=O)C1	-2.28	-39.9
CC(NC1(CNC(=O)Cn2cccn2)CCOCC1)c1ccccc1 (centres undefined)	-0.24	10.6
CO[C@H]1CCN(c2ccc(C)nn2)[C@H]1Cc1cnn(C)c1	1.39	3.96
O=C(c1cnccn1)N1CCOCC2(CCN(C3CCOCC3)C2)C1 (centres undefined)	3.28	-36.9
Cc1nc(C2CCCN(C(=O)c3cnn(C(C)(C)C)c3)C2)no1 (centres undefined)	-4.47	-34.6
CCc1ccsc1C(=O)N1CCN(CC(O)CC)CC1 (centres undefined)	1.06	-26.4
CCc1nc(CN(C)C2CCN(CCc3ccccn3)C2)no1 (centres undefined)	8.1	-35.9
CC(=O)N1CCN(Cc2csc(-c3cnn(C)c3)n2)CC1	-1.03	-1.47
